These compounds were tested on HEK293FT dCK*-only (assay: relative growth in counter assay (no AraC = 100%, AraC + DMSO = 0%); higher = more growth rescue independent of IKZF1). Details: compound concentration: 5 uM; AraC concentration: 0.3 uM; overnight pretreatment + 4 days AraC.
Summary of the method: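 This counter assay used HEK293FT cells expressing only an engineered kinase construct, seeded at 300 per well in 384-well plates. Compound was added at 5 μM 2 h after seeding, and after overnight at 37 °C the cells received a nucleoside suicide substrate at 0.3 μM plus medium for 4 days. On day 5, nuclei stained with Hoechst 33342 were counted by imaging, and relative growth was normalised per plate; wells without suicide substrate were set at 100% and wells with substrate plus vehicle at 0%.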
In the case of `CC[C@@H](C(=O)O)C1CC[C@H](C)C([C@@H](C)[C@H](O)[C@H](C)C(=O)[C@H](CC)C2O[C@]3(C=C[C@@H](O)[C@]4(CC[C@@](C)(C5CC[C@](O)(CC)[C@H](C)O5)O4)O3)[C@H](C)C[C@@H]2C)O1` (some centres not stated) [Salinomycin (Procoxacin)], the “relative growth in counter assay” value is reported as -10.3%.
In the case of `CCCCCCCCCCCCCCCC[n+]1ccccc1`, the “relative growth in counter assay” value is reported as -34.4%.
With `O=c1c2ccccc2[se]n1-c1ccccc1` the “relative growth in counter assay” value was -8.59%.
With `C[C@@]1(CO)[C@H](O)CC[C@@]2(C)[C@H]1CC[C@H]1C[C@@H]3C[C@@]12CC[C@]3(O)CO` [Aphidicolin] the “relative growth in counter assay” value was -34.1%.
`N#Cc1nn(-c2c(Cl)cc(C(F)(F)F)cc2Cl)c(N)c1S(=O)C(F)(F)F` (configuration not stated) was tested, and the “relative growth in counter assay” value was 7.45%.
For `O=C(N/N=C/c1ccc([N+](=O)[O-])o1)c1cc([N+](=O)[O-])cc([N+](=O)[O-])c1O`, the “relative growth in counter assay” value was -3.38%.
With `O=C(Nc1ccc(Br)cc1)c1cc(Br)cc(Br)c1O` [tribomsalan] the “relative growth in counter assay” value was -2.64%.

Each compound was assayed on HEK293FT dCK*-IKZF1 (assay: relative growth recovery (pomalidomide 10 uM = 100%, DMSO = 0%); higher = more growth rescue (IKZF1 fusion degradation)). Details: compound concentration: 5 uM; AraC concentration: 0.3 uM; overnight pretreatment + 4 days AraC.
Summary of the method: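 HEK293FT cells stably expressing an engineered deoxycytidine kinase–IKZF1 fusion were seeded at 300 per well in 384-well plates and given 5 μM compound 2 h later. After overnight incubation at 37 °C, a nucleoside suicide substrate at 0.3 μM was added with medium for 4 days, and on day 5 Hoechst 33342-stained nuclei were counted by whole-well imaging. Growth recovery was normalised per plate between a reference degrader and vehicle, set to 100% and 0% respectively, and the values are means of duplicates run on different days.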
`C=C(C)CN1CC[C@]23c4c5ccc(O)c4O[C@H]2c2[nH]c4ccccc4c2C[C@@]3(O)C1C5` gave a relative growth recovery of -3.3%.
`O=c1n(Cl)c(=O)n(Cl)c(=O)n1Cl` showed a relative growth recovery of -1.44%.
Work on `COc1ccc(C[C@H]2NC[C@H](O)[C@H]2OC(C)=O)cc1` [anisomycin] yielded a relative growth recovery of -12.5%.
`C(=C\c1ccccc1)/CN1CCN(CCOC(c2ccccc2)c2ccccc2)CC1` showed a relative growth recovery of 0.86%.
`COc1cc2cc(c1Cl)N(C)C(=O)C[C@H](OC(=O)C(C)C)[C@]1(C)O[C@H]1[C@H](C)[C@@H]1C[C@@](O)(NC(=O)O1)[C@H](OC)/C=C/C=C(\C)C2` [Ansamitocin P-3] showed a relative growth recovery of -12.4%.
`O=C(CCCN1CCC2(CC1)C(=O)NCN2c1ccccc1)c1ccc(F)cc1` [spiperone] showed a relative growth recovery of -0.995%.
Work on `c1ccc2c(c1)sc1ccccc12` yielded a relative growth recovery of 1.72%.
Compound `O=[N+]([O-])c1cc(O)c(O)c([N+](=O)[O-])c1` has a relative growth recovery of 0.23%.
`COC[C@H]1OC(=O)c2coc3c2[C@@]1(C)C1=C(C3=O)[C@@H]2CCC(=O)[C@@]2(C)C[C@H]1OC(C)=O` [Wortmannin] was tested, and the relative growth recovery was 1.92%.
With `COc1cc([C@@H]2c3cc4c(cc3[C@H](O)[C@H]3COC(=O)C23)OCO4)cc(OC)c1OC` (some centres not stated) [Podofilox] the relative growth recovery was -12.1%.
Work on `Clc1ccccc1C(c1ccccc1)(c1ccccc1)n1cccn1` yielded a relative growth recovery of -1.69%.
Work on `COc1cc([C@@H]2c3cc4c(cc3[C@H](O)[C@H]3COC(=O)[C@H]23)OCO4)cc(OC)c1OC` yielded a relative growth recovery of -11.7%.
Work on `Oc1cc(Cl)ccc1Oc1ccc(Cl)cc1Cl` yielded a relative growth recovery of -0.94%.
For `O=[N+]([O-])/C=C/c1ccc2c(c1)OCO2`, the relative growth recovery was -13.1%.
`O=[N+]([O-])c1ccc(Cl)c([N+](=O)[O-])c1` [2,4-dinitrochlorobenzene] was tested, and the relative growth recovery was -12.8%.
Work on `CC[C@@]1(O)C(=O)OCc2c1cc1n(c2=O)Cc2cc3ccccc3nc2-1` [camptothecin] yielded a relative growth recovery of -12.9%.
With `CCC(C)[C@H]1O[C@]2(C=C[C@@H]1C)C[C@@H]1C[C@@H](C/C=C(\C)[C@@H](OC3C[C@H](OC)C(O[C@H]4C[C@H](OC)[C@@H](O)[C@H](C)O4)[C@H](C)O3)[C@@H](C)/C=C/C=C3\CO[C@@H]4[C@H](O)C(C)=C[C@@H](C(=O)O1)[C@]34O)O2` (some centres not stated) [ABAMECTIN (avermectin B1a shown)] the relative growth recovery was -3.08%.
In the case of `O=c1[nH]c2ccccc2n1CCCN1CCC(n2c(=O)[nH]c3cc(Cl)ccc32)CC1`, the relative growth recovery is reported as 2.7%.
`COC(=O)[C@@]12OC[C@]34[C@H]([C@@H](O)[C@@H]1O)[C@@]1(C)CC(=O)C(O)=C(C)[C@@H]1C[C@H]3OC(=O)[C@H](OC(=O)/C=C(\C)C(C)C)[C@@H]24` [Bruceantin] was tested, and the relative growth recovery was -12.3%.
In the case of `CC(C)[C@]12O[C@H]1[C@@H]1O[C@]13[C@]1(O[C@H]1C[C@H]1C4=C(CC[C@@]13C)C(=O)OC4)[C@@H]2O` [Triptolide], the relative growth recovery is reported as -12.8%.
With `CCCCCCCCCCC(=O)O[C@H]1CC[C@H]2[C@@H]3CCC4=CC(=O)CC[C@]4(C)[C@H]3CC[C@]12C` [Testosterone (undecanoate)] the relative growth recovery was -0.23%.
For `CN(C)C(=S)SSC(=S)N(C)C`, the relative growth recovery was -12.7%.
`c1ccc2c(c1)Nc1ccccc1S2` was tested, and the relative growth recovery was 0.68%.
For `Cc1cc(C(C#N)c2ccc(Cl)cc2)c(Cl)cc1NC(=O)c1cc(I)cc(I)c1O` (configuration not stated), the relative growth recovery was -0.555%.
Compound `O=C1/C(=C/c2ccccc2)C[C@@]2(O)C3Cc4ccc(O)c5c4[C@@]2(CCN3CC2CC2)[C@H]1O5` has a relative growth recovery of -12.6%.

Source: the supplement of paper PMC12340641
